Experimental findings from ChEMBL document CHEMBL1961873, “Compounds: GSK PKIS; Assays: Nanosyn kinase panel” (2012) are described below.

Each structure is given as a SMILES string. “And” between values parts separate entries of the source, which are not always exact repeats. Identical values can stand only once.

Assay [1] deals with Death-associated protein kinase 1 (Homo sapiens) (UniProt P53355). The conditions noted are these: at 1 µM.
Assay [2] has as its target T1, Serine/threonine-protein kinase DCLK2 (Homo sapiens) (UniProt Q8N568).
T1 sequence (whole entry): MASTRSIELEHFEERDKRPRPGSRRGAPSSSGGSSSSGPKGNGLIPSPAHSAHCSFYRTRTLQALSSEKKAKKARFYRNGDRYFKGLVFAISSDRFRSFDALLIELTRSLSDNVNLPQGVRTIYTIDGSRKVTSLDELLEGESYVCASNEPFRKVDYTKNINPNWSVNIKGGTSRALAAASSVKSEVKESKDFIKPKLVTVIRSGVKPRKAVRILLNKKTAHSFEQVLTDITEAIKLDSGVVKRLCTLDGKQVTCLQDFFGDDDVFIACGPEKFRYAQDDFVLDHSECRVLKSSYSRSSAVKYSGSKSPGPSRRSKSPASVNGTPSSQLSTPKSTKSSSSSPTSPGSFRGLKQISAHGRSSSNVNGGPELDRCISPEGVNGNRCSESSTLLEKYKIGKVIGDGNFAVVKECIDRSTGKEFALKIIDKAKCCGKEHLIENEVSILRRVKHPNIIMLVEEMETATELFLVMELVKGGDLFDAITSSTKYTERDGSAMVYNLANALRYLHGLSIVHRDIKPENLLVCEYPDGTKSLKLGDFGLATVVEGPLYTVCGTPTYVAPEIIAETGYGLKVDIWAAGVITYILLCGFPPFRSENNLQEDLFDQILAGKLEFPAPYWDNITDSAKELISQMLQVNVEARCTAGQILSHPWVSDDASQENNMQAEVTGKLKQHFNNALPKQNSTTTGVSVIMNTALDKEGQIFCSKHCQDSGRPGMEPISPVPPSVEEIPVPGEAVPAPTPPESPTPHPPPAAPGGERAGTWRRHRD
The conditions noted are these: at 0.1 µM.

The target of assay [3] is T1, Serine/threonine-protein kinase DCLK2 (Homo sapiens). To be noted: at 1 µM.
Assay [4] addresses MAP kinase-activated protein kinase 2 (Homo sapiens) (UniProt P49137). The conditions noted are these: at 0.1 µM.
Assay [5] shares this target. The conditions noted are these: at 1 µM.
The target in assay [6] is MAP kinase-activated protein kinase 3 (Homo sapiens) (UniProt Q16644). To be noted: at 0.1 µM.
Assay [7] has the same target. The conditions noted are these: at 1 µM.
Assay [8] deals with Serine/threonine-protein kinase MARK1 (Homo sapiens) (UniProt Q9P0L2). The conditions noted are these: at 0.1 µM.
Sequence of Serine/threonine-protein kinase MARK1 (Homo sapiens) (Q9P0L2 whole entry, looked up): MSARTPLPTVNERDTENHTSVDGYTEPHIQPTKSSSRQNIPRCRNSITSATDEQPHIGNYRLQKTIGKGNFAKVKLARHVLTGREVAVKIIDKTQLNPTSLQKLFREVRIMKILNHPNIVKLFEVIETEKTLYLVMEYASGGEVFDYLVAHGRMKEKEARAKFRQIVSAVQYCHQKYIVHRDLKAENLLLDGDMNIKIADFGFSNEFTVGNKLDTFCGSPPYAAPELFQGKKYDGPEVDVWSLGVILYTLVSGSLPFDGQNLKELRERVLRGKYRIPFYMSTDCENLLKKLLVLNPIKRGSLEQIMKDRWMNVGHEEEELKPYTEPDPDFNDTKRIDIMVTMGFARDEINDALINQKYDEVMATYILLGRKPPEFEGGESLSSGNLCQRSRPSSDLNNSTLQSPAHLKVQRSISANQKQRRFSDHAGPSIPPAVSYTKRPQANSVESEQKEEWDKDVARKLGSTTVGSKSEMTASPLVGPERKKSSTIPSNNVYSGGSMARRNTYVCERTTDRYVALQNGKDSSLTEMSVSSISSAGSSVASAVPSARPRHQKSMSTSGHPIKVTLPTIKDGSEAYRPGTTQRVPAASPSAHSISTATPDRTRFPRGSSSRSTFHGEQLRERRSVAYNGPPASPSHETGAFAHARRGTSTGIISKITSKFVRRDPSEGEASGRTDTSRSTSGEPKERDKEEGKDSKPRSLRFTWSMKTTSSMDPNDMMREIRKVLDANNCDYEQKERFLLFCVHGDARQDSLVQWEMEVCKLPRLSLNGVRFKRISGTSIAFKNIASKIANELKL
For assay [9] the target is unchanged. To be noted: at 1 µM.
In assay [10] the target is MAP/microtubule affinity-regulating kinase 3 (Homo sapiens) (UniProt P27448). To be noted: at 0.1 µM.
Assay [11] has the same target. The conditions noted are these: at 1 µM.
The target in assay [12] is T2, MAP/microtubule affinity-regulating kinase 4 (Homo sapiens) (UniProt Q96L34).
T2 sequence (whole entry): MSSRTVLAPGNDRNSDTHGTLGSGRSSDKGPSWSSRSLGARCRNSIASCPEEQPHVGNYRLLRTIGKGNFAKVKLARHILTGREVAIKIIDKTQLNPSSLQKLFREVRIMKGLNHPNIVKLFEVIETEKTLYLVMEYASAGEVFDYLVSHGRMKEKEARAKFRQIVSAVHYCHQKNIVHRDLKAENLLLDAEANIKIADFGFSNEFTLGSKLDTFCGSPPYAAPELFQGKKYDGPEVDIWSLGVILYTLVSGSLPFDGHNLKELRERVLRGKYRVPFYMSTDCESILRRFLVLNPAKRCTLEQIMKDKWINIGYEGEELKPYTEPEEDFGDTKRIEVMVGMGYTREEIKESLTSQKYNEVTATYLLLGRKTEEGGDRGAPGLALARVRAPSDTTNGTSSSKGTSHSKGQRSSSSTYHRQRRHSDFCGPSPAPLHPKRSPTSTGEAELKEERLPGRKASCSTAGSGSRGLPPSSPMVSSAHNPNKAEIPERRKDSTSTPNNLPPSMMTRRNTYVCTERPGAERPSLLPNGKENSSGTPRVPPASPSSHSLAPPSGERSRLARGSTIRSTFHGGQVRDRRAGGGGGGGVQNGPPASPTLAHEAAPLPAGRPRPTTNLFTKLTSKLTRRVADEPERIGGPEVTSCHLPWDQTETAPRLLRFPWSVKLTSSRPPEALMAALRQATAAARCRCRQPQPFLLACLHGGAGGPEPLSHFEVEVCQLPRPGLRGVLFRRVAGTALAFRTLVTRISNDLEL
The conditions noted are these: at 0.1 µM.

Assay [13] addresses T2, MAP/microtubule affinity-regulating kinase 4 (Homo sapiens). To be noted: at 1 µM.
The target of assay [14] is Maternal embryonic leucine zipper kinase (Homo sapiens) (UniProt Q14680). The conditions noted are these: at 0.1 µM.
Sequence of Maternal embryonic leucine zipper kinase (Homo sapiens) (Q14680 whole entry, looked up): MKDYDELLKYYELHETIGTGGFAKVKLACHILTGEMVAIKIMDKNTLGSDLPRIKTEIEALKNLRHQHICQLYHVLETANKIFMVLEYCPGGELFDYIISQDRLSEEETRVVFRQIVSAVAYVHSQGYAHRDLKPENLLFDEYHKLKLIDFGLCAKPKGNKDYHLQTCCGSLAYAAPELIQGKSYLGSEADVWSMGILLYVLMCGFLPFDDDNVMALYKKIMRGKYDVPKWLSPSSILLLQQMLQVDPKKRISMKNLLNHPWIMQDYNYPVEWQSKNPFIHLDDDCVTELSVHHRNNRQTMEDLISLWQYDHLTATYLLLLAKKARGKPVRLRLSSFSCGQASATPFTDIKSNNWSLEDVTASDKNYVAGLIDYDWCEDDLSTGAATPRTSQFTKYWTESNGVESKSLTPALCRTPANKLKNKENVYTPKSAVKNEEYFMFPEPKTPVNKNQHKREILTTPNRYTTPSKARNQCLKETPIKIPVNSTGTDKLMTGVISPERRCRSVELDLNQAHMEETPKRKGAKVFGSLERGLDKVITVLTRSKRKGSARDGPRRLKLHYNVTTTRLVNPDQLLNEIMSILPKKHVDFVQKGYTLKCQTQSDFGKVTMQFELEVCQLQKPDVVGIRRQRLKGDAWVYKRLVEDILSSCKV
Assay [15] shares this target. The conditions noted are these: at 1 µM.
Assay [16] addresses MAP kinase-interacting serine/threonine-protein kinase 1 (Homo sapiens) (UniProt Q9BUB5). To be noted: at 0.1 µM.
The target is the same in assay [17]. To be noted: at 1 µM.
The target in assay [18] is MAP kinase-interacting serine/threonine-protein kinase 2 (Homo sapiens) (UniProt Q9HBH9). The conditions noted are these: at 0.1 µM.
Sequence of MAP kinase-interacting serine/threonine-protein kinase 2 (Homo sapiens) (Q9HBH9 whole entry, looked up): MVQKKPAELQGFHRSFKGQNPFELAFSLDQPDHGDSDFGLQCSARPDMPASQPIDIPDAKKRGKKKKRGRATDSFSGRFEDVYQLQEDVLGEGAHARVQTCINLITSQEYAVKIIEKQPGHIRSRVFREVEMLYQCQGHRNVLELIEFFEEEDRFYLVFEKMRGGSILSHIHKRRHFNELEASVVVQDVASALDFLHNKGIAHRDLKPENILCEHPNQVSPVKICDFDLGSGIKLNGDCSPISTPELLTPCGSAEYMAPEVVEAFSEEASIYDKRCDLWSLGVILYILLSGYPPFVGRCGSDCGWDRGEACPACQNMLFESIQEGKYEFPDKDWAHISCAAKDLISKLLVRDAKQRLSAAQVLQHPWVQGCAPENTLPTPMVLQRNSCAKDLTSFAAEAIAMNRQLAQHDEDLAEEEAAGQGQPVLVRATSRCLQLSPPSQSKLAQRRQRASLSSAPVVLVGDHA
For assay [19] the target is unchanged. To be noted: at 1 µM.
Assay [20] deals with Serine/threonine-protein kinase MARK2 (Homo sapiens) (UniProt Q7KZI7). The conditions noted are these: at 0.1 µM.
Sequence of Serine/threonine-protein kinase MARK2 (Homo sapiens) (Q7KZI7 whole entry): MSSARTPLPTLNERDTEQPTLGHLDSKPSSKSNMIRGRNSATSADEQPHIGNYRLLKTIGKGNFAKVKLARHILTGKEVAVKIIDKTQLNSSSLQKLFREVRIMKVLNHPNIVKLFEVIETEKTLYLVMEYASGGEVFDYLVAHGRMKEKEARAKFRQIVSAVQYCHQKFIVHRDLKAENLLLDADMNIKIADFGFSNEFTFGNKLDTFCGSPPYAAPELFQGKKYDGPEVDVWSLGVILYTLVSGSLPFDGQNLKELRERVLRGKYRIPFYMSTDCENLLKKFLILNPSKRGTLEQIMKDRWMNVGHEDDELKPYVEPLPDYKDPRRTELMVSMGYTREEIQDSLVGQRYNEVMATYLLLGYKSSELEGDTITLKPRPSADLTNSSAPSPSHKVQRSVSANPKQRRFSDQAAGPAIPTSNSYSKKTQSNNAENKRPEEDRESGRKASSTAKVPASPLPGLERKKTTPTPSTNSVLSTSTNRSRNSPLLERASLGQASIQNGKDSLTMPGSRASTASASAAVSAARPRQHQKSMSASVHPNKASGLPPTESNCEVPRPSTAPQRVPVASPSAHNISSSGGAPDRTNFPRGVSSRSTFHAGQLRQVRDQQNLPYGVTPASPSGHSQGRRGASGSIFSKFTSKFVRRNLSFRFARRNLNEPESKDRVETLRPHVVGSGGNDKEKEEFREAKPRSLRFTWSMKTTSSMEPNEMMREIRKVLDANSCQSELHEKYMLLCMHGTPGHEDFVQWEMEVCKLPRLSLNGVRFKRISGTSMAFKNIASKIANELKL

Sequence of Death-associated protein kinase 1 (Homo sapiens) (P53355 whole entry, looked up): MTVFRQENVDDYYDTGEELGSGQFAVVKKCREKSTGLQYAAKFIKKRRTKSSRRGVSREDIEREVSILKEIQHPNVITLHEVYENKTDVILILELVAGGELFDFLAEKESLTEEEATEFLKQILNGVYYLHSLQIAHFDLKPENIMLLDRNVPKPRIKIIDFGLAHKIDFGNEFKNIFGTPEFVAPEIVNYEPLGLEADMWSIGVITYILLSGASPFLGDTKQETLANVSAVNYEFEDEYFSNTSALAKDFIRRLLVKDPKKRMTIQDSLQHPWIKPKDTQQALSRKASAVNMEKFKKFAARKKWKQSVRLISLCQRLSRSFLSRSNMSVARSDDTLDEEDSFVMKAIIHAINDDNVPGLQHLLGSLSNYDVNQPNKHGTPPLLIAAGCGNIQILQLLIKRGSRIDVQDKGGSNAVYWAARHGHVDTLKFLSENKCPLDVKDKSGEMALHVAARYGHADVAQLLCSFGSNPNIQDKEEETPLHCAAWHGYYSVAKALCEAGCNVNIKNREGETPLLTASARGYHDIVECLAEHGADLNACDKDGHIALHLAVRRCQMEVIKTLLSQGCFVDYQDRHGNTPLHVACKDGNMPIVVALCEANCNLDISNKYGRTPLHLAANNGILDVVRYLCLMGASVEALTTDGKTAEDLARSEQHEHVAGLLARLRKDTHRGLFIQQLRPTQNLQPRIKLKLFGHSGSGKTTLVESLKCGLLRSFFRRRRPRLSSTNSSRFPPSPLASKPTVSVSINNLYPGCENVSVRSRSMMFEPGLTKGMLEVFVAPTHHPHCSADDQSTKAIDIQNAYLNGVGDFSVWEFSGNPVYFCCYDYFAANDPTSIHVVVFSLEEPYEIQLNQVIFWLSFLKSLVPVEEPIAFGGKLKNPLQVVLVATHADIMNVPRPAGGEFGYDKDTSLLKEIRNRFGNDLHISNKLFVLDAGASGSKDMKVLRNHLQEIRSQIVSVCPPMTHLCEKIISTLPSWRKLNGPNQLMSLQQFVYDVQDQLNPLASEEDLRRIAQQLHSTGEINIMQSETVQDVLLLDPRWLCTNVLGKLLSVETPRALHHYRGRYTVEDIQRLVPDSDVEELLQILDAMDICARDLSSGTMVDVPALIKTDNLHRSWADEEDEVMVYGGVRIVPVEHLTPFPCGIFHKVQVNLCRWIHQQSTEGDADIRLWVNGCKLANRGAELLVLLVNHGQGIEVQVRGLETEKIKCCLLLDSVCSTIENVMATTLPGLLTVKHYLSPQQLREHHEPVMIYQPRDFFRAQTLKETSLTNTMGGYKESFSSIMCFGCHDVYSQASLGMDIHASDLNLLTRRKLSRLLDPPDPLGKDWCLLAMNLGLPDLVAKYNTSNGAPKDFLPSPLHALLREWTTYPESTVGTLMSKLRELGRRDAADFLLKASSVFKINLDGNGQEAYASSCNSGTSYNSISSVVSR
Sequence of MAP kinase-interacting serine/threonine-protein kinase 1 (Homo sapiens) (Q9BUB5 whole entry, looked up): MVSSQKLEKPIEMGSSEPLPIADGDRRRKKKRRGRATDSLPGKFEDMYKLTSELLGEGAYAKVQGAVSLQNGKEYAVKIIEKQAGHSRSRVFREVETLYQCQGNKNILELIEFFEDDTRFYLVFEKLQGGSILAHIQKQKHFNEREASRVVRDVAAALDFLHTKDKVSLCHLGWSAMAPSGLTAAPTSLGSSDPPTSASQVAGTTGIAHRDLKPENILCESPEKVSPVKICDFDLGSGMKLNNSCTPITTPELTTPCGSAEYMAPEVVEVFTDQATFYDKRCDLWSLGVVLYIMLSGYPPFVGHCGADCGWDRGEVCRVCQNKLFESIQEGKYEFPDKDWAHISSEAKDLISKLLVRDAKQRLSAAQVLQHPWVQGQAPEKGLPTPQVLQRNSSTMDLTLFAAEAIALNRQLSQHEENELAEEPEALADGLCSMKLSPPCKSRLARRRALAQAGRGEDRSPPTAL
Sequence of MAP kinase-activated protein kinase 2 (Homo sapiens) (P49137 whole entry, looked up): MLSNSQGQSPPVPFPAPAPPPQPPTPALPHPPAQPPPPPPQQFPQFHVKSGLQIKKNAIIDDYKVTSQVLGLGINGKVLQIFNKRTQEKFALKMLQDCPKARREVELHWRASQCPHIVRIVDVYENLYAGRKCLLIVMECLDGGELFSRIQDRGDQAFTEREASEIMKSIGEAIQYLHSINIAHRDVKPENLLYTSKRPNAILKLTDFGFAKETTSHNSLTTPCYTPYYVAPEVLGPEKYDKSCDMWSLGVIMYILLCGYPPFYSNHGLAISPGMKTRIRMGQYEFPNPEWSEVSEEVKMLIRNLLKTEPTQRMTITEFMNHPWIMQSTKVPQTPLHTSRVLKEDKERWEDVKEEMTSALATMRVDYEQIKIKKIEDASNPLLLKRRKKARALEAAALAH

For orientation: inhibition means the drop in the measured response relative to a control, in per cent. For `COc1cc2c(cc1Nc1nc(Nc3cccc(F)c3C(N)=O)c3cc[nH]c3n1)N(C(=O)CN1CCN(C(C)C)CC1)CC2`, the inhibition worked out at 5.15% in assay [1]; 4.68% in assay [2]; 1.43% in assay [3]; 1.04% in assay [4]; 2.85% in assay [5]; 3.25% in assay [6]. In addition, the inhibition in [7] was determined as 5.17%; in assay [8] it was 1.44%; in [9], 3.35%; in assay [10], 3.73%; in assay [11], 3.29%; in assay [12], 0.59%. Moreover, the inhibition in assay [13] worked out at 2.06%; in [14], 2.86%; in assay [15], 18.4%; in [16] it was 1.4%; in [17], 1.42%; in assay [18], 1.33%. Moreover, the inhibition in assay [19] stood at 4.51%; in [20] it was 0.26%.

`Nc1nccc(-c2c(-c3ccc(F)cc3)ncn2C2CCNCC2)n1`: the inhibition in [1] was -3.07% and -0.77%; in assay [2], 1.18% and 0.52%; in [3], -2.79% and 3.76%; in [4] it was -1.56% and -0.23%; in assay [5], -1.96% and -0.84%; in assay [6], 27.6% and 29.5%. Moreover, the inhibition is 34.1% and 34.6% in assay [7]; -0.83% and 1.71% in assay [8]; -0.5% and 1.51% in [9]; -0.05% and -0.2% in [10]; 0.65% and -2.22% in assay [11]; -0.05% and 0.87% in assay [12]. Further, the inhibition was 0.67% and 0.98% in assay [13]; -3.33% and -1.76% in assay [14]; 4.7% and 0.94% in [15]; -0.09% and 1.2% in [16]; 12.4% and 3.16% in assay [17]; 0.4% and 0.49% in assay [18]. The inhibition in assay [19] is 4.75% and 1.44%; in assay [20] it was 0.15% and 0.08%.

As to `FC(F)(F)CNc1nccc(-c2cnn3ncccc23)n1`, the inhibition in assay [1] is 2.17%; in assay [2], -0.54%; in [3] it was 3.19%; in assay [4] it was 1%; in assay [5], -0.08%; in [6] it was 3.47%. In addition, the inhibition was 3.54% in assay [7]; 1.58% in assay [8]; 4.46% in assay [9]; 0.46% in [10]; -0.26% in assay [11]; 1.01% in assay [12]. The inhibition in assay [13] is 0.89%; in assay [14] it was 5.66%; in [15] it was 27.5%; in assay [16] it was 4.07%; in assay [17] it was 20.6%; in assay [18], 2.55%. Moreover, the inhibition in assay [19] was found to be 26.4%; in assay [20] it was 0.47%.

Take `Cc1c2ccc(N(C)c3ccnc(Nc4cccc(S(N)(=O)=O)c4)n3)cc2nn1C`: the inhibition in assay [1] is 3.66%; in assay [2], -2.02%; in assay [3] it was -1.83%; in [4] it was 2.01%; in assay [5], 1.4%; in assay [6], 3.68%. For the same molecule, the inhibition is 4.05% in assay [7]; 4.13% in assay [8]; 7.61% in assay [9]; 5.31% in [10]; 5.76% in assay [11]; 2.63% in assay [12]. Also, the inhibition in assay [13] was 5.35%; in assay [14], 3.62%; in assay [15], 3.67%; in [16], 1.23%; in assay [17], 4.05%; in assay [18], -0.12%. Further, the figures for the inhibition in assay [19] and in assay [20] were 3.7% and 1.14%, respectively.

Regarding `CN1CCC(n2cnc(-c3ccc(F)cc3)c2-c2ccnc(NCCO)n2)CC1`, the inhibition in assay [1] was found to be 5.18%; in [2] it was 1.63%; in assay [3], 0.48%; in assay [4] it was 2.06%; in assay [5], 2.43%; in assay [6], 27.6%. For the same molecule, the inhibition was 37.2% in [7]; 3.31% in [8]; 7.7% in assay [9]; 4.03% in assay [10]; 6.04% in [11]; 0.86% in assay [12]. Further, the inhibition was 2.05% in assay [13]; 2.15% in [14]; 5.49% in assay [15]; 4.71% in assay [16]; 15.9% in assay [17]; 2.63% in assay [18]. Besides, the inhibition in assay [19] was 8.42%; in [20], -0.26%.

As to `CCS(=O)(=O)c1ccc(OC)c(Nc2ncc(-c3cccc(F)c3)o2)c1`, the inhibition in [1] stood at 7%; in assay [2], 1.71%; in assay [3], 1.48%; in assay [4] it was 2.52%; in [5], 3.2%; in [6], 7.02%. The inhibition in assay [7] worked out at 7.04%; in [8], 1.75%; in [9] it was 4.44%; in assay [10] it was 3.77%; in [11], 2.56%; in assay [12], 2.11%. Moreover, the inhibition in [13] was determined as 2.65%; in assay [14] it was 7%; in assay [15] it was 15.4%; in assay [16], 3.79%; in assay [17] it was 19.5%; in [18], 1.15%. Further, the inhibition in assay [19] came to 12.2%; in assay [20], 2.49%.

Turning to `CS(=O)(=O)Nc1ccc(-c2cc(-c3ccccc3)cc(C(N)=O)c2N)cc1`, the inhibition in assay [1] is 1.38%; in assay [2], -0.48%; in assay [3], 1.02%; in [4], 1.59%; in assay [5], 1.42%; in assay [6], 0.37%. In addition, the inhibition was 2.22% in assay [7]; 0.39% in [8]; 1.47% in assay [9]; -0.54% in [10]; 0.12% in assay [11]; 0.69% in assay [12]. For the same molecule, the inhibition was 0.98% in [13]; 3.07% in [14]; 7.77% in assay [15]; 1.45% in [16]; 4.03% in assay [17]; -0.47% in [18]. For the same molecule, the figures for the inhibition in assay [19] and in assay [20] were 3.27% and -0.25%, respectively.
